Data published in PubChem BioAssay.

Each molecule was assayed against Torsin-1A (Homo sapiens) (UniProt O14656) (assay: torsin A binders from cell lysate, primary screen, small-molecule microarray, wild-type, 635/667 nm (AID 1149)). Settings: COS7 hTOR1A-WT lysate, 635 nm fluorescence, higher = more signal.
Torsin-1A (Homo sapiens), sequence (O14656 whole entry, looked up): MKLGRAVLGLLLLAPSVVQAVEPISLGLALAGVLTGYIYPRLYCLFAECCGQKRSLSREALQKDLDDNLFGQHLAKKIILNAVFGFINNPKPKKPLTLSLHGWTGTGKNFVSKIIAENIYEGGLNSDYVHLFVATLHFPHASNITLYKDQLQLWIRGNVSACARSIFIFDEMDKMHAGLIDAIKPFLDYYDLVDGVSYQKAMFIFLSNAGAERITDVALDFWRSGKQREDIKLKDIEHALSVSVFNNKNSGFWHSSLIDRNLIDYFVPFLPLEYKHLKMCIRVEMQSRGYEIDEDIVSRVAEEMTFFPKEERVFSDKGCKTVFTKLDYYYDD
`CC(C)C[C@@H]1NC(=O)[C@H]2C[C@@H](C(=O)NCCCCCCNC(=O)CS)[C@@H](c3cccc(OCCO)c3)N2C1=O` showed a composite z-score of 1.53.
In the case of `CC(C)NC(=O)[C@@]1(Cc2ccccc2I)c2ccccc2C(=O)N(Cc2ccccc2)[C@H]1c1ccc(CO)cc1`, the composite z-score is reported as 0.484.
Molecule `O=C1O[C@H](c2ccccc2)[C@H](c2ccccc2)N2[C@H]1[C@@H](C(=O)N1CCN(c3ncccn3)CC1)[C@]1(C(=O)Nc3ccccc31)[C@H]2c1ccc(OCCO)cc1` has a composite z-score of 1.43.
`COc1ccc(CCNC(=O)[C@@]2(Sc3ccc(C)cc3)CC(=O)N(Cc3ccccc3Cl)[C@@H]2c2ccc(CO)cc2I)cc1` showed a composite z-score of -0.794.
Work on `CN(C)C(=O)[C@]1(CCC(=O)OC(C)(C)C)N=C(c2ccc(OCCCO)cc2)O[C@@H]1c1ccccc1N=[N+]=[N-]` yielded a composite z-score of 1.62.
Molecule `CC(=O)NCCCC[C@@H]1NC(=O)[C@@H]2C[C@H](C(=O)NCCCCN(C)C)[C@H](c3ccc(O)cc3)N2C1=O` has a composite z-score of -0.893.
With `COc1c(C)cc(-c2cc3c(c(-c4ccc(Oc5ccccc5)cc4)n2)[Si](C(C)C)(C(C)C)OC3)cc1C` the composite z-score was -0.238.
Molecule `CC(C)CNC(=O)[C@@]1(c2ccc([N+](=O)[O-])cc2)CC(=O)N(CC23CC4CC(CC(C4)C2)C3)[C@@H]1c1ccc(CO)cc1` has a composite z-score of 1.16.
In the case of `Cc1ccc(F)cc1S(=O)(=O)N[C@@H]1CCN(Cc2ccc(-c3ccccc3)cc2)C1`, the composite z-score is reported as 0.606.
In the case of `CC(C)(C)OC(=O)CC[C@]1(C(=O)N2CCCCC2)N=C(c2ccc(OCCCO)cc2)O[C@H]1c1ccccc1N=[N+]=[N-]`, the composite z-score is reported as 0.569.
For `COC(=O)c1ccc(C(O)C2C=CC3C(=O)N(C)C(=O)C3N2NC(=O)OC(C)(C)C)o1` (stereo not given), the composite z-score was 0.649.
For `CCCCCCCCCCC(O)C1C=CC2C(=O)N(Cc3ccccc3)C(=O)C2N1n1cnnc1` (stereo not given), the composite z-score was 0.0668.
In the case of `CCOC(=O)C1=CC[C@@H](c2ccccc2)N(S(=O)(=O)c2ccc(C)cc2)[C@H]1C(=O)OCC`, the composite z-score is reported as 0.59.
Molecule `CCCNC(=O)[C@@]1(c2ccc([N+](=O)[O-])cc2)CC(=O)N(CC23CC4CC(CC(C4)C2)C3)[C@@H]1c1ccc(CO)cc1` has a composite z-score of 0.0865.
In the case of `COCCOC(=O)N1C(=O)[C@@]2(c3ccccc31)[C@H](C(=O)NC[C@H](O)c1ccccc1)[C@H]1C(=O)O[C@H](c3ccccc3)[C@H](c3ccccc3)N1[C@@H]2c1ccc(OCCO)cc1`, the composite z-score is reported as 0.646.
`CCCCC=C[C@@H](NC(=O)c1ccco1)c1ccccc1` gave a composite z-score of 0.129.
`CC(=O)NCCCC[C@@H]1NC(=O)[C@H]2C[C@@H](C(=O)NCCCCCC[N+](C)(C)C)[C@@H](c3cccc(OCCO)c3)N2C1=O` showed a composite z-score of 1.07.
`O=C(CS)NCCCCCCNC(=O)[C@H]1C[C@H]2C(=O)NCC(=O)N2[C@H]1c1ccc(O)cc1` was tested, and the composite z-score was -0.21.
Molecule `COC(=O)[C@@]1(Cc2ccc(OC)cc2)[C@H]2c3cc(C(=O)N(C)C)n(Cc4c(OC)[nH]cc(C)c4=O)c3C[C@H]2CN1C(=O)c1ccccc1` has a composite z-score of 0.0857.
`CS(=O)(=O)CCOC(=O)C1=CC(c2ccc(CO)cc2)=CC(C2CC2)N(Cc2cc3c(cc2Br)OCO3)C=C1C(=O)OCCS(C)(=O)=O` (stereo not given) was tested, and the composite z-score was 0.0194.
`C=CCOC(=O)[C@H]1[C@@H]2C(=O)O[C@@H](c3ccccc3)[C@@H](c3ccccc3)N2[C@@H](c2ccc(OCCOC(=O)[C@@H]3C[C@@H]4C(=O)N5CCC[C@H]5C(=O)N4[C@@H]3c3ccc(O)cc3)cc2)[C@]12C(=O)Nc1ccccc12` was tested, and the composite z-score was 0.529.
In the case of `O=C1O[C@@H](c2ccccc2)[C@@H](c2ccccc2)N2[C@@H](c3ccccc3OCCO)[C@]3(C(=O)Nc4ccc(C#CC5(O)CCCCCC5)cc43)[C@@H](C(=O)Nc3nc4ccccc4s3)[C@H]12`, the composite z-score is reported as 0.711.
In the case of `COCC(=C=CC[C@@H](O)c1ccc(CO)o1)CCO`, the composite z-score is reported as -0.117.
For `CC(C)CNC(=O)[C@@H]1c2ccccc2C(=O)N(Cc2cc(C(F)(F)F)cc(C(F)(F)F)c2)[C@H]1c1ccc(CO)cc1`, the composite z-score was -0.395.
For `C=CCOC(=O)[C@H]1[C@@H]2C(=O)O[C@@H](c3ccccc3)[C@@H](c3ccccc3)N2[C@@H](c2ccc(OCCOC(=O)[C@@H]3C[C@@H]4C(=O)NCC(=O)N4[C@@H]3c3ccc(O)cc3)cc2)[C@]12C(=O)Nc1ccccc12`, the composite z-score was 0.342.
For `COC(=O)[C@@]1(Cc2ccccc2)[C@H]2c3cc(C(=O)N4CCCC4)n(C)c3C[C@H]2CN1C(=O)c1ccccc1`, the composite z-score was -0.212.
With `CC(C)Cc1ccc(CN2CC[C@@H](NS(=O)(=O)c3ccccc3)C2)cc1` the composite z-score was -0.957.
Work on `CC(=O)Nc1cc(Br)ccc1C(=O)O` yielded a composite z-score of 1.46.
`COC(=O)[C@@]1(Cc2ccccc2N=[N+]=[N-])COC(c2ccc(OCCCO)cc2)=N1` gave a composite z-score of 0.678.
`NC(=O)NCC#Cc1ccc2c(c1)[C@]1(C(=O)N2)[C@H](C(=O)NC[C@H](O)c2ccccc2)[C@H]2C(=O)O[C@H](c3ccccc3)[C@H](c3ccccc3)N2[C@@H]1c1ccc(O)cc1` was tested, and the composite z-score was 0.325.
`CCOC(=O)C[C@H]1[C@H](OC(=O)c2ccc(-c3ccccc3)cc2)[C@@H](NC(=O)Cc2ccc(OC)cc2)c2cc(OCCCO)ccc2N1C(=O)c1ccc2ccccc2n1` showed a composite z-score of 0.33.
For `COc1cccc(C(=O)O[C@H]2CC[C@]3(C)C4=C(CCC3C2(C)C)[C@]2(C)CC[C@H]([C@H](C)CCCC(C)C)[C@@]2(C)CC4)c1` (stereo not given in full), the composite z-score was 0.637.
Work on `O=C/C=C/c1ccc2c(c1)OCO2` yielded a composite z-score of 0.219.
Work on `O=C1C=CC(=O)[C@@H]2CC(COc3ccccc3)=C3[C@@H](CCc4ccccc4)OB(O)C[C@@H]3[C@H]12` yielded a composite z-score of -0.386.
Work on `O=C1O[C@@H](c2ccccc2)[C@@H](c2ccccc2)N2[C@@H](c3ccc(O)cc3)[C@]3(C(=O)Nc4ccc(C#CC5(O)CCCCCC5)cc43)[C@@H](C(=O)N3CCCCCCC3)[C@H]12` yielded a composite z-score of 2.71.
